Results taken from PubChem BioAssay AID624167 (Sanford-Burnham Center for Chemical Genomics, 2012).

Assay: Peg3 promoter luciferase inhibitors, potency, dose response, cell-based, HeLa, CREF/GAPDH counter-screen panel (AID 624167)
Conditions: CREF/GAPDH counter-screens; run 2, dose range 1, at 100 µM (top of the series)

Structure (SMILES)	inhibition [%]
CCC(C)Cn1c(O)cc2nn(-c3nc4ccccc4s3)c(=O)c-2c1C (stereo not drawn)	95.7
O=C(O)c1ccc(N/N=C/c2ccc3c(c2)OCO3)cc1	97.7
CCCCCCCn1c(=N)n(CC(=O)c2ccco2)c2ccccc21	90.6
Cc1nc(C)c(C(=O)N/N=C/c2cc(Br)ccc2O)s1	6.13
O=C(N/N=C/c1cc([N+](=O)[O-])ccc1O)c1ccc(COc2ccc3c(c2)CCC3)o1	-2.8
Clc1ccccc1/C=C/c1nc(-c2ccccn2)no1	96.2
Cc1cccc(OCC(=O)NCC(=O)N/N=C/c2cc(Br)cc(Br)c2O)c1	74.4
CC(C)(C)c1ccc(Oc2ccc(N)cc2)cc1	95.6
COc1ccc(N(C(=O)CCl)C(C(=O)NC2CCCCC2)c2cccnc2)cc1 (stereo not drawn)	82.8
CCCCCCN1C=C/C(=C\C=C(C#N)C#N)c2ccccc21	22.9
COc1ccc(C(NC(=O)C(C)C)c2ccc3cccnc3c2O)cc1 (stereo not drawn)	40.9
O=C(O)c1ccc(N/N=C/c2ccc(OC(=O)c3cccc(Cl)c3)cc2)cc1	97.2
Cc1ccc(C)c(S(=O)(=O)N2CCN(c3ncnc4sccc34)CC2)c1	61.2
CS(=O)(=O)Nc1cccc(NC(=O)C2Cc3c(-c4ccccc4)ccnc3O2)c1 (stereo not drawn)	54.2
CN1C/C(=C/c2ccccc2[N+](=O)[O-])C(=O)/C(=C\c2ccccc2[N+](=O)[O-])C1	53.9
O=C(N/N=C\c1c(O)ccc2ccccc12)c1cncc(Br)c1	72.8
Cc1ccc(OCC(=O)c2cc(C)n(Cc3ccco3)c2C)c([N+](=O)[O-])n1	66.6
O=C(CNc1ccccc1)N/N=C/c1c(O)ccc2ccccc12	63.7
